# Measurements as given in PubChem BioAssay AID651820 (National Center for Advancing Translational Sciences (NCATS), 2012).
# Among all 340,000 compounds or so, about 12,000 (3.5%) were called active. Another 18% or so got no clear call; they are omitted. This is one part of a sample in which actives are shown more often than they occur. Calls come from the whole dose curve; as a rule, active = well fitted inhibition curve with a large enough effect; inconclusive = small, poorly fitted or top-dose-only effect, or another doubt; inactive = no such curve, though single readings can be large or run the other way.
# Experiment: qHTS Assay for Inhibitors of Hepatitis C Virus (HCV)
# Details: Huh7.5.1 HCVcc-Cre infection, luciferase reporter, 44 h; series mostly up to 41.8 µM; activity change, negative = inhibition: at the top concentration
# Method in brief: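 1,000 cells/well; 4 h culture; + compound; + HCVcc-Cre (~0.5 moi); 44 h; luciferase substrate, RT 15 min; read 15 sec.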
# % is set by controls: 0 for no effect and ±100 for the full control effect; potency is the fitted concentration of half-maximal effect.
Compound,Potency,"activity change, negative = inhibition"
Cc1nn(-c2ccccc2)nc1C(=O)OCC(=O)N1CCCCC1C (stereo not drawn),,-26.6% (inactive)
O=C(CSc1nccn1-c1cccc(F)c1)NC1CCCC1,,-6.21% (inactive)
O=S(=O)(Nc1cc(Cl)ccc1N1CCOCC1)c1ccccc1Cl,,-5.1% (inactive)
CC/C(=N\NC(=S)NC(C)C)c1ccc(OC(F)F)cc1,10 µM (active),
COc1ccc(-c2c(C#Cc3ccsc3)c3cc(-c4ccc(CN5CCOCC5)cc4)ccc3n2C)cc1,,3.05% (inactive)
CN(C)C(=O)CCc1ccc2c3c([nH]c2c1)[C@]1(C)[C@@H](C(=O)N2CCCCC2)C[C@H](CC(=O)NCCC2=CCCCC2)C(=O)N1CC3,,7.48% (inactive)
COc1ccc(S(=O)(=O)N2CCOCC2)cc1NC(=O)CC1CC2CCC1C2 (stereo not drawn),,2.91% (inactive)
CCNS(=O)(=O)c1ccc(CCC(=O)N2CCN(c3ccc(OC)cc3)CC2)cc1,,-29.2% (inactive)
O=C(O)c1ccccc1-c1ccccc1C(=O)Nc1nccs1,,7.11% (inactive)
CCC(C)n1c(-c2cc(OC)c(OC)c(OC)c2)nc2nc3ccccc3nc21 (stereo not drawn),15.8 µM (active),
COc1cc(OC)cc(C(=O)NNC(=O)Cc2cccs2)c1,,-4.33% (inactive)
CC[C@]12c3[nH]c4ccc(OC)cc4c3CCN1C(=O)C(CC(=O)NCCN1CCOCC1)C[C@@H]2C(=O)N1CCN(C(=O)C2CC2)CC1 (stereo partly drawn),,-14.4% (inactive)
CN(C(=O)Cn1nnc(-c2ccc(F)cc2)n1)C1CCS(=O)(=O)C1 (stereo not drawn),,-3.26% (inactive)
COc1ccc(NC(=O)CN(C)C(=O)CC2CCCCC2)cc1,,-17.7% (inactive)
COc1ccccc1N1CCN(CC(=O)Nc2ccnn2C2CCCC2)CC1,,-3.97% (inactive)
COc1cc(C(c2c(NC(=O)c3ccco3)sc(C)c2C)N2CCOCC2)cc(OC)c1OC (stereo not drawn),,5.51% (inactive)
O=C1C[C@@H]2c3c(cccc3CN1Cc1ccccc1)C[C@@H](O)[C@H]2O,,9.7% (inactive)
CCOc1ccc(Br)cc1CSC(=N)N,11.2 µM (active),
C#CCOCCOCCOCCNc1nc(N2CCN(C(=O)Cn3cc(CCCCN)nn3)CC2)nc(N2CCN(C(=O)[C@H](CCCCN)n3cc(CCC(=O)O)nn3)CC2)n1,,19.6% (inactive)
Cc1ccc(C(=O)O)c(NC=O)c1OCc1ccccc1,,14.3% (inactive)
CC(C)(C)c1ccc(Oc2ccc(N)cc2)cc1,3.55 µM (active),
CS(=O)(=O)N1CCN(c2ccc(C(=O)NC3C4CC5CC(C4)CC3C5)cc2[N+](=O)[O-])CC1 (stereo not drawn),11.2 µM (active),
CCCCNC(=O)Cn1nc(C)c(S(=O)(=O)N2CCOCC2)c1C,,0.679% (inactive)
COc1cc(/C=C/C2=CC(C)(C)NC(=S)N2)cc(OC)c1OC,,0.519% (inactive)
O=C(Nc1ccccn1)C1CCN(S(=O)(=O)c2ccccc2)CC1,,-29.9% (inactive)
COC(=O)c1ccc(C)c(NC(=O)Cn2c(C)csc2=O)c1,,4.64% (inactive)
NC(=O)NC(=O)CSc1nc2cc([N+](=O)[O-])ccc2n1-c1cccc(C(F)(F)F)c1,10 µM (active),
CCc1cc2c(NC(Cc3ccccc3)C(=O)O)ncnc2s1 (stereo not drawn),,8.03% (inactive)
